Screens from PubChem BioAssay.
Pin1 inh: blocks the human prolyl isomerase Pin1; Q13526; Pin1 FP peptide displacement, HiFluor488, 10 min; Potency, µM (titrated, usually from 115 µM), for the others: at the highest dose activity, negative = inhibition, usual class: inhibitors; 0.009% of 390,000 active; active = well fitted inhibition curve with a large enough effect in the polarisation, with a control signal flat, not every such curve was filed as active; inconclusive = small, poorly fitted or top-dose-only effect, or effect the other way, or a change in a side signal; inactive = no such curve, though single readings can be large or run the other way; the % refers to the polarisation; also: potency is read from the fitted curve at half-maximal effect; % is scaled to controls: 0 for no effect and ±100 for the full control effect
Tb PFK inh: inhibitors of T. brucei phosphofructokinase; O15648; T. brucei PFK, ADP-Glo luminescence; Potency, µM (doses to about 57.5 µM), inactives show at the top dose activity, negative = inhibition, most hits filed as inhibitors; 0.17% of 330,000 active; AID 485367;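 also: potency is read from the fitted curve at half-maximal effect; 0% = uninhibited 1x PFK enzyme wells and -100% = no-enzyme wells; nearly all actives have a fitted effect of over 60% in size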
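1.25 nM PFK with 0.5 mM F6P and 0.1 mM ATP in 0.1 M TEA pH 8.0, 5 mM MgCl2, incubated 45 min at room temperature; ADP measured by ADP-Glo luminescence; compounds titrated up to 57 uM.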
Tb PGK inh: inhibitors of T. brucei phosphoglycerate kinase | PGK/GAPDH coupled, Kinase-Glo luminescence, 60 min | Potency, µM (doses to about 57.5 µM), for inactives: at the highest dose activity change, negative = inhibition, usual class: inhibitors | 0.043% of 380,000 active | AID 602233; also: potency is read from the fitted curve at half-maximal effect; % is scaled to controls: 0 for no effect and ±100 for the full control effect; nearly all actives have a fitted effect of over 60% in size
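Recombinant glycosomal PGK reaction used 1,3-bisphosphoglycerate generated in-well by GAPDH (100nM final) in 100mM TEA pH 7.6, 5mM MgCl2, 0.01% Tween-20. After 60 minutes at room temperature, ATP was read by Kinase-Glo Plus luminescence end-point.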
BCR signal inh: blocks chronic active B-cell receptor signaling. Potency, µM (titrated, usually from 46.1 µM), inactives show top-dose activity change, negative = inhibition, hits mostly inhibitors. ABC-DLBCL IkBa-CBG/CBR reporter, luminescence ratio, 4 h. AID 493014. 0.05% of 340,000 active; active = well fitted inhibition curve with a large enough effect in the signal ratio, with a control signal flat, not every such curve was filed as active; inconclusive = small, poorly fitted or top-dose-only effect, or effect the other way, or a change in a side signal; the % refers to the signal ratio;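 also: potency is read from the fitted curve at half-maximal effect; plate controls were basal doxycycline-induced cells for no effect and cells given 10 µM MG132 for full effect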
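Concentration-response series (up to 46 uM) were applied to TMD8 dual-reporter cells for 4 h at 37C with doxycycline. Green/red ratio, after filter-overlap correction, defined %Activity; red signal alone was normalised to basal cells and zero luminescence.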
GLS inh: inhibitors of human glutaminase (GLS); O94925; Potency, µM (top dose mostly 45.5 µM), for the others: at the highest dose activity change, negative = inhibition, hits mostly inhibitors; AID 624170; 0.21% of 410,000 active; GLS enzymatic activity, qHTS titration; also: potency is read from the fitted curve at half-maximal effect; % is scaled to controls: 0 for no effect and ±100 for the full control effect
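hKGA in 45 mM KH2PO4 pH 8.2, 0.02% Tween-20 with pin-transferred compounds; 1 mM L-glutamine (stock) plus glutamate oxidase/HRP/Amplex Red coupling added. Fluorescence read initially and after 30 min at RT.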
B2AR arrestin: agonists driving beta-arrestin recruitment to human beta2-adrenergic receptor. beta-arrestin recruitment to beta2AR, cell-based reporter. 0.02% of 330,000 active. P07550. Potency, µM (series often up to 46.1 µM), inactives show top-dose activation, usual class: activators;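 also: potency is read from the fitted curve at half-maximal effect; 0% = DMSO controls and full agonism = EC100 isoproterenol or metaproterenol; nearly all actives have a fitted effect of over 65% in size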
GLS confirm: glutaminase (human) inhibition, hit confirmation; shares compounds with GLS inh; biochemical glutaminase enzyme inhibition assay; Potency, µM (top dose mostly 46.1 µM), without a hit: at the top dose activity change, negative = inhibition, usual class: inhibitors; 35 tested, under 10 active; AID 624261; calls by dose curve
HRP GOx counter: counter-screen for glutaminase inhibitors: HRP coupled enzyme inhibition; HRP/glutamate oxidase coupled Amplex Red fluorescence counterscreen; 35 tested, under 10 active; activity change, negative = inhibition, % at 46.1 µM; shares compounds with GLS inh
GLS HEK tox: HEK-293 cytotoxicity, glutaminase hit confirmation | shares compounds with GLS inh | HEK-293 viability, CellTiter-Glo luminescence, 24 h | activity change, negative = cytotoxicity, % at 46.1 µM | 35 tested, under 10 active | AID 624264
Numbers without * were called inactive; i = inactive; ? = inconclusive; . = not tested or not shown. An excerpt weighted towards active compounds, which were near 0.42% of everything screened. Unless noted, calls follow the shape of the dose curve; as a rule, active = well fitted curve in the direction sought with a large enough effect; inconclusive = small, poorly fitted or top-dose-only effect, or another doubt; inactive = no such curve, though single readings can be large; an effect the other way counts as inactive or inconclusive.

SMILES	Pin1 inh	Tb PFK inh	Tb PGK inh	BCR signal inh	GLS inh	B2AR arrestin	GLS confirm	HRP GOx counter	GLS HEK tox
CCN(CC)S(=O)(=O)c1ccc(NS(=O)(=O)c2cccc(C)c2)cc1	0%	-4%	-3%	-3%	?	-1%	11%	2	-9
COc1ccc(OC)c(S(=O)(=O)Nc2cccc3ccc(O)cc23)c1	-12%	.	-6%	.	6.3µM*	.	1%	?	6
Cc1ccc(-n2c(=O)c3sccc3n(CC(=O)NCc3ccco3)c2=O)cc1	4%	0%	-2%	-2%	0%	0%	.	.	.
O=C(O)c1ccccc1NS(=O)(=O)c1cccc(NS(=O)(=O)c2cc(Br)ccc2Br)c1	?	?	-6%	0%	?	0%	?	-4	-6
COc1cc(/C=N\NC(=O)c2ccc(-c3ccccc3)cc2)ccc1OCC(N)=O	3%	0%	i	1%	1%	0%	.	.	.
CN1C(=O)c2cccc3c(S(=O)(=O)Nc4ccc(O)c(C(=O)O)c4)ccc1c23	1%	-3%	-7%	1%	?	-1%	?	?	9
NC(=O)C1CCN(c2ncc(-c3cccc(N4CCCC4)c3)s2)CC1	6%	.	.	.	.	.	.	.	.
